Assay outcomes: PubChem BioAssay, National Center for Advancing Translational Sciences (NCATS)
Shown are actives, neighbours in structure and some others; about 1.1% of the full set was active somewhere.
GPT2 inhibitor: inhibitors of human GPT2 alanine aminotransferase; 100,000 compounds, 0.25% hits; Potency, µM (top dose mostly 57.7 µM), without a hit: at the highest dose activity change, negative = inhibition, hits mostly inhibitors; Recombinant GPT2, coupled pyruvate oxidase/HRP Amplex Red fluorescence; Q8TD30; also: potency is read from the fitted curve at half-maximal effect; % is scaled to controls: 0 for no effect and ±100 for the full control effect; nearly all actives have a fitted effect of over 60% in size
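Recombinant GPT2 (10ng/uL) with 250uM a-KG and 2mM L-alanine, 30 min at room temperature, in HEPES pH 7.5 buffer. Pyruvate detected by pyruvate oxidase/HRP/Amplex Red fluorescence after 30 min in the dark; AOA (50uM) as positive control.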
HEK293 viab: counter-screen for SNCA expression inhibitors: cell viability. HEK-293-SNCA-luc viability, GF-AFC fluorescence, 24 h. Potency, µM (top dose mostly 57.1 µM), inactives show at the highest dose activity change, negative = cytotoxicity, usual class: cytotoxic. 150,000 compounds, 0.12% hits;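 also: potency is read from the fitted curve at half-maximal effect; 0% = DMSO-treated cells and -100% = medium-only wells without cells; nearly all actives have a fitted effect of over 30% in size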
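Cytotoxicity counterscreen: after 24 h compound treatment of genome-edited SNCA-luciferase HEK-293 cells, live-cell protease substrate GF-AFC read by fluorescence after 30 min; activity scaled between DMSO (0%) and medium-only (-100%), curves Hill-fitted.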
SNCA expr inhib: inhibitors of alpha-synuclein (SNCA) gene expression. Potency, µM (top dose mostly 57.2 µM), for inactives: top-dose activity change, negative = inhibition, hits mostly inhibitors. AID 1671194. HEK-293 SNCA-luciferase knock-in, luminescence, 24 h. 140,000 compounds, 0.17% hits;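 also: potency is read from the fitted curve at half-maximal effect; plate controls were DMSO cells for no effect and cell-free wells for full effect; nearly all actives have a fitted effect of over 45% in size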
IP6K1 inhibitor: inhibitors of human IP6K1; IP6K1 kinase, ADP-Glo luminescence, 2 h; active compounds read low; activity change, % (series mostly up to about 58 µM); 140,000 compounds, 0.81% hits; AID 1645851; in the data active = activity change below about -25%; also: % is scaled to controls: 0 for no effect and ±100 for the full control effect
Target sequence (Q92551 whole entry, looked up): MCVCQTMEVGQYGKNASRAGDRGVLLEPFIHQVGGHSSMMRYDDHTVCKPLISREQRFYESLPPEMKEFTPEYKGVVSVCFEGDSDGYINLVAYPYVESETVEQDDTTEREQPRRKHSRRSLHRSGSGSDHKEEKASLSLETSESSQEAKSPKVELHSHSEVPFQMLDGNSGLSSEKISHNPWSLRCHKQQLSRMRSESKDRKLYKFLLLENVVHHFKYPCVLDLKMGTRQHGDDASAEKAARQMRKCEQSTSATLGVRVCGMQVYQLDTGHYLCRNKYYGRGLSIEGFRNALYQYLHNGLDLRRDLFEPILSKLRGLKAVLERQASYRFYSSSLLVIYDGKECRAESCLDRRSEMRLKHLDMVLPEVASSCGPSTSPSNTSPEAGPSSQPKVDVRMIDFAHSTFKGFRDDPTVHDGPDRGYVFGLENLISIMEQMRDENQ
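ADP-Glo luminescence measures ADP made by human IP6K1 during a 2 h RT reaction with ATP/IP6 (mix at 1.3 mM/130 uM); top library doses 57.5 and 19.1 uM final.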
GPT2 inh cnf: confirmation of human GPT2 inhibitors | shares compounds with GPT2 inhibitor | GPT2 enzyme, coupled Amplex Red pyruvate fluorescence | Potency, µM, usual class: inhibitors | 95 compounds, 90% hits
Active calls of the source: *; ! = not confirmed by another sample; [ ] = another dose, or the depositor's remark. Unless noted, calls follow the shape of the dose curve; as a rule, active = well fitted curve in the direction sought with a large enough effect; inconclusive = small, poorly fitted or top-dose-only effect, or another doubt; inactive = no such curve, though single readings can be large; an effect the other way counts as inactive or inconclusive.

Results for N#Cc1ccc(OC(=O)c2cc(-c3ccc(Cl)cc3)on2)cc1 ?
HEK293 viab: 5%; SNCA expr inhib: -5%; IP6K1 inhibitor: 2

Results for c1ccc(CN2CCNc3cc(Nc4ccc(N5CCOCC5)cc4)ncc3C2)cc1 ?
GPT2 inhibitor: inconclusive; HEK293 viab: inconclusive; SNCA expr inhib: 9%[87.6 µM]; IP6K1 inhibitor: 0; GPT2 inh cnf: 4.4*

How did Cn1cc(CN2CCNc3cnc(Nc4ccccc4)cc3C2)cn1 do in these assays?
GPT2 inh cnf: 2.8*

Results for C/C=C/C=C/C=C/C(=O)O[C@@H]1C=C(CO)C(O)(C(=O)O)[C@@]2(C)CCCC(C)(C)[C@H]12 (stereo partly specified) ?
GPT2 inhibitor: inconclusive; HEK293 viab: 3%[23.9 µM]; IP6K1 inhibitor: 15

Results for Cc1ncc(NC(=O)c2ccc(CN3CCN(C)CC3)c(C(F)(F)F)c2)cc1Nc1nccc(-c2cccnc2)n1 ?
GPT2 inhibitor: inactive; HEK293 viab: -14%; IP6K1 inhibitor: 2

Results for CC(=O)N1CC2(Cc3ccccc3N(C(C)=O)C2)C1 ?
GPT2 inhibitor: -6%[88.5 µM]; HEK293 viab: -3%[87.6 µM]; SNCA expr inhib: -7%[87.6 µM]; IP6K1 inhibitor: -7

What do the screens show for `c1ccc2c(CCNc3ccc(Nc4ccncc4)cc3)c[nH]c2c1`?
GPT2 inhibitor: 14µM*!; HEK293 viab: -12%; SNCA expr inhib: inconclusive; IP6K1 inhibitor: 23; GPT2 inh cnf: 4.9*

Results for COc1ccc(Nc2cc(C(=O)NCc3cccnc3)c3c(c2)ncn3C)cc1 ?
GPT2 inh cnf: 3.1*

How did Cn1nccc1OCc1cn2c(=O)n(C)cc(-c3ccc(F)cc3)c2n1 do in these assays?
GPT2 inh cnf: 6.3*

What do the screens show for `COc1cccc(C(=O)N2CCCC(c3nn(-c4ccccn4)c(=O)[nH]3)C2)c1` (stereo unspecified)?
GPT2 inhibitor: inactive; HEK293 viab: 6%; SNCA expr inhib: 23%; IP6K1 inhibitor: 8

What do the screens show for `c1ccc(Nc2cc3c(cn2)CN(Cc2ccsc2)CCN3)cc1`?
GPT2 inhibitor: inconclusive; HEK293 viab: inconclusive; SNCA expr inhib: 27%[87.6 µM]; IP6K1 inhibitor: 12

Results for COc1ccc(OC)c(CN2CCNc3cnc(Nc4cccnc4)cc3C2)c1 ?
GPT2 inhibitor: inconclusive; HEK293 viab: 6%[87.6 µM]; SNCA expr inhib: -26%[87.6 µM]; IP6K1 inhibitor: 13; GPT2 inh cnf: 5.6*

What do the screens show for `O=C1C(Cl)=C(NCCN2CCOCC2)C(=O)c2ncccc21`?
GPT2 inhibitor: 1.4µM*; HEK293 viab: inconclusive; SNCA expr inhib: -28%; GPT2 inh cnf: 1.5*

How did c1cncc(-c2ccnc(NCCCN3CCCc4ccccc43)n2)c1 do in these assays?
GPT2 inhibitor: inconclusive; HEK293 viab: 6%; SNCA expr inhib: -9%; IP6K1 inhibitor: 3; GPT2 inh cnf: 2.2*

How did Cc1ccc(C)c(N2CCN(S(=O)(=O)c3cnc(N)nc3)CC2)c1 do in these assays?
HEK293 viab: -4%; SNCA expr inhib: 7%; IP6K1 inhibitor: -13

Results for Cc1ccc(NC(=O)CCNc2c(C)nc3cnccn23)c(F)c1 ?
GPT2 inhibitor: inconclusive; HEK293 viab: 13%; SNCA expr inhib: -12%; IP6K1 inhibitor: 15; GPT2 inh cnf: 6.9*

What do the screens show for `C#CCNC(=O)C1CCCN(c2ccnc3ccnn23)C1` (stereo unspecified)?
GPT2 inhibitor: -15%[88.5 µM]; HEK293 viab: 10%[87.6 µM]; SNCA expr inhib: 6%[87.6 µM]; IP6K1 inhibitor: 6

Results for COc1ccc(CC(=O)NC2CCN(c3nccc(Nc4ccccc4OC)n3)CC2)cc1 ?
GPT2 inhibitor: inactive; HEK293 viab: 6%; SNCA expr inhib: -7%; IP6K1 inhibitor: 0

How did Cc1cccc(Cn2cc(S(=O)(=O)c3ccc(Cl)cc3)c(=O)c3cc4c(cc32)OCO4)c1 do in these assays?
HEK293 viab: -6%; SNCA expr inhib: -17%; IP6K1 inhibitor: -7

How did COc1ccccc1CN1CCNc2cnc(Nc3ccccc3)cc2C1 do in these assays?
GPT2 inhibitor: inconclusive; HEK293 viab: -19%[87.6 µM]; SNCA expr inhib: -19%[87.6 µM]; IP6K1 inhibitor: -19; GPT2 inh cnf: 4.4*

Results for Cc1ccc(/C=C/c2nc3ccccc3n2S(=O)(=O)c2ccc(Br)cc2)cc1 ?
HEK293 viab: -8%; SNCA expr inhib: inconclusive; IP6K1 inhibitor: 1

How did N=C(N)c1ccc2nc(-c3cc(CC(=O)NC(CC(=O)O)C(=O)O)cc(-c4cc(S(N)(=O)=O)ccc4O)c3O)[nH]c2c1 (stereo unspecified) do in these assays?
GPT2 inhibitor: inactive; HEK293 viab: 5%; IP6K1 inhibitor: 14

What do the screens show for `CC1(CNc2ccccc2)COc2ccc(C(=O)NCc3cccnc3)cc2N1` (stereo unspecified)?
GPT2 inhibitor: 5%[88.5 µM]; HEK293 viab: -2%[87.6 µM]; SNCA expr inhib: 3%[87.6 µM]; IP6K1 inhibitor: -12

What do the screens show for `Cc1cc(C)cc(NC(=O)CSc2nc3c(cnn3-c3ccc(F)cc3)c(=O)[nH]2)c1`?
HEK293 viab: -6%; SNCA expr inhib: -15%; IP6K1 inhibitor: -3

What do the screens show for `COc1ccc(N2CC3(C2)CN(c2ccccc2)C(=O)O3)cc1OC`?
GPT2 inhibitor: inconclusive; HEK293 viab: -1%[87.6 µM]; SNCA expr inhib: 2%[87.6 µM]; IP6K1 inhibitor: 9; GPT2 inh cnf: inconclusive

How did COc1cccc(Nc2ccc3c(n2)C(C)(C(=O)NC2CCC2)CN(C)C3)c1 (stereo unspecified) do in these assays?
GPT2 inhibitor: -11%[88.5 µM]; HEK293 viab: 3%[87.6 µM]; SNCA expr inhib: -9%[87.6 µM]; IP6K1 inhibitor: 1

What do the screens show for `COCCNC(=O)c1cc(N2CCOCC2)cc2c1OCCN2C`?
GPT2 inh cnf: 1.6*

How did CN1CCCN(Cc2ccc3c(c2)OCO3)c2ccccc21 do in these assays?
GPT2 inhibitor: inconclusive; HEK293 viab: -17%; SNCA expr inhib: 25%; IP6K1 inhibitor: 22; GPT2 inh cnf: 3.1*

How did Cc1ccc(C(=O)N2CCCN(c3ccnc4ccnn34)CC2)cc1 do in these assays?
GPT2 inhibitor: -10%; HEK293 viab: 7%; SNCA expr inhib: -4%; IP6K1 inhibitor: -5

What do the screens show for `CCOc1cc(N2CCC(O)CC2)ccc1Nc1ncc2c(n1)N(C)c1ccccc1C(=O)N2C`?
GPT2 inhibitor: 12µM*; HEK293 viab: 1%; SNCA expr inhib: 104%; GPT2 inh cnf: 3.1*

Results for O=C(NCc1ccc2c(c1)CCN2C(=O)c1ccncc1)c1ccccc1Br ?
HEK293 viab: 3%; SNCA expr inhib: -16%; IP6K1 inhibitor: -2

Results for O=C(c1cnccn1)N1CCC2(CC1)CCC(O)(CN1CCc3ccccc31)CC2 ?
GPT2 inhibitor: inconclusive; HEK293 viab: -8%; SNCA expr inhib: -25%; IP6K1 inhibitor: -7; GPT2 inh cnf: 1.1*

Results for O=C(O)C=Cc1ccc(O)c(O)c1 ?
GPT2 inhibitor: 4.3µM*; HEK293 viab: -2%; SNCA expr inhib: -4%; GPT2 inh cnf: 3.4*

How did O=C(Nc1noc2ccccc12)c1cccc(Cl)c1Cl do in these assays?
HEK293 viab: 7%; SNCA expr inhib: inconclusive; IP6K1 inhibitor: -4

How did CN1c2cc(C(=O)Nc3ccc4c(c3)CCC4)ccc2C(=O)N2CCCCC21 (stereo unspecified) do in these assays?
GPT2 inhibitor: inactive; HEK293 viab: -9%[12.5 µM]; SNCA expr inhib: 64%; IP6K1 inhibitor: 7

Results for COc1cccc(-c2nn(-c3ccccc3)c(OC(C)=O)c2-c2ccc(NC(=O)c3ccco3)cc2)c1 ?
GPT2 inhibitor: inconclusive; HEK293 viab: 0%; SNCA expr inhib: -12%; IP6K1 inhibitor: -6; GPT2 inh cnf: 7.7*
